Results filed as inconclusive are left out. Activity calls are given as the source filed them. Rule for the calls: active = hit-call score of the fitted dose curve at least 0.9, where 1 is the maximum; inconclusive = response in the unintended direction; inactive = score below 0.9.
Target: human Peroxisome Proliferator-activated Receptor delta (PPARd), PPARD (gene 5467) (UniProt Q03181)
Experiment: ERF_US_NR_hPPARD: Eurofins (ERF) Nuclear Receptor (NR) Cell Based Protein-Protein Interaction LeadHunter Assay for human Peroxisome Proliferator-activated Receptor delta (PPARd) Agonism
Protocol: ERF_US_NR_hPPARD is a cell-based, single-readout assay that uses extracted gene-proteins in a cell-line assay. Measurements were taken 5 hours after chemical dosing in a 384-well plate. See PPARdelta Human NHR Cell Based Agonist Protein-Protein Interaction Assay, DiscoverX.ERF_US_NR_hPPARD is an assay component calculated from the ERF_US_NR_hPPARD assay. It is designed to measure radioligand binding using a type of binding reporter as detected by scintillation counting with radiometry technology.Data from the assay component ERF_US_NR_hPPARD was analyzed at the assay endpoint, ERF_US_NR_hPPARD, in the positive analysis fitting direction relative to DMSO as the negative control and baseline of activity. Using a type of binding reporter, gain-of-signal activity can be used to understand changes in binding as they relate to gene PPARD. To generalize the intended target to other relatable targets, this assay endpoint is annotated to the nuclear receptor intended target family, where the subfamily is non-steroidal.
Cells were seeded in a total volume of 20 uL into white walled, 384-well microplates and incubated at 37C overnight prior to testing. Briefly, intermediate dilution of sample stocks was performed to generate 5X sample in assay buffer. 5 uL of 5X sample was added to cells and incubated at 37C for 300 minutes. […] The results are expressed as a percent efficacy of the control ligand.

human Peroxisome Proliferator-activated Receptor delta (PPARd), PPARD (gene 5467), sequence (Q03181 whole entry, looked up): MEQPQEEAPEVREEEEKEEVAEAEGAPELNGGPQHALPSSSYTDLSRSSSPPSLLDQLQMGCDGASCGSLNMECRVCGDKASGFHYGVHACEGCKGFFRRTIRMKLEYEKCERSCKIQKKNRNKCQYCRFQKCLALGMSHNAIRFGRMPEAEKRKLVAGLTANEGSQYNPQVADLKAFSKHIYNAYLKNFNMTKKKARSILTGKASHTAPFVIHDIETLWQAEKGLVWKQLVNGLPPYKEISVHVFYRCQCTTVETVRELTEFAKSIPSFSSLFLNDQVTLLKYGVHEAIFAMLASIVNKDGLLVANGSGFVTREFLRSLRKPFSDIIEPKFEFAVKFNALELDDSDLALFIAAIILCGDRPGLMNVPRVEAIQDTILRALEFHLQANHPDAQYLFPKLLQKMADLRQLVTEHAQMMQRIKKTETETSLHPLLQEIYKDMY

SMILES	outcome
O=C(O)CCC(F)(F)C(F)(F)C(F)(F)F	inactive
O=C(CC(=O)C(F)(F)C(F)(F)C(F)(F)F)c1cccs1	inactive

Reference: PubChem BioAssay AID2284374 (EPA ToxCast)
